A word on the inhibition: it is the change of the read-out against control, counted positive when it falls.

Each structure is given as a SMILES string. Hit rate of the full screen: of about 220,000 compounds, about 530 (0.24%) were called active. Many of the other results were omitted from the sample, so actives are more common in it than they were. Entries with a potency or affinity are not part of this list. A number with no mark means an inactive call. No stated cut-off is given here; in the data, active means inhibition above about 13%; inconclusive means no clear call, values can overlap the other calls; inactive means below that.

For the assay, the target named is Bifunctional protein GlmU (Mycobacterium tuberculosis (strain ATCC 25618 / H37Rv)) (UniProt P9WMN3). Briefly: inhibition of mycobacterial GlmU enzyme – biochemical, glucosamine-1-phosphate acetyltransferase (AID 1376).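 Further: 0% = complete reaction with vehicle and 100% = reaction without substrate.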 To be noted: M. tuberculosis GlmU acetyltransferase enzyme assay; hits give high values;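 tested at 30 µM in the primary screen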.
Sequence of Bifunctional protein GlmU (Mycobacterium tuberculosis (strain ATCC 25618 / H37Rv)) (P9WMN3 whole entry, looked up): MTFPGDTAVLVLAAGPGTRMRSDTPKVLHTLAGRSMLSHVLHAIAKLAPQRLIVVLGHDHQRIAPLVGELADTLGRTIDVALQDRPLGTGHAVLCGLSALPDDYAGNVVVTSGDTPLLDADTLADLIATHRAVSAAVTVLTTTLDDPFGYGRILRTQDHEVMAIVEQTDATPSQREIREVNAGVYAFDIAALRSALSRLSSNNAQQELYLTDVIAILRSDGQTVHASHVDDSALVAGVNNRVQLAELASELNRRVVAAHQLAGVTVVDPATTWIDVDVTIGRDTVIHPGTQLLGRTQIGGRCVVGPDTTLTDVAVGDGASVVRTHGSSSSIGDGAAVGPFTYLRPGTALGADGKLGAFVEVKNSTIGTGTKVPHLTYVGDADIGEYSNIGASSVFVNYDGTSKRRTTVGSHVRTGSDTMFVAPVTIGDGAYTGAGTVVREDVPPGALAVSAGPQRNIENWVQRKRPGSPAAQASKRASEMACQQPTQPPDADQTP
On to `CCS(=O)(=O)N1CCC(C(=O)N2CCN(Cc3ccccc3)CC2)CC1`, for which the inhibition is -4.26%.

Consider `Cc1cc(Cc2ccc(N)c(C)c2)ccc1N`, for which the inhibition was -3.87%.

On to `CCn1ncc2c(OCc3ccc(C#N)cc3)cc(C)nc21`, for which the inhibition is 13% (active).

In the case of `O=C(O)CCCN1C(=O)c2ccc(C(=O)c3cccc([N+](=O)[O-])c3)cc2C1=O`, the inhibition was 2.64%.

For the compound `Cc1cc(C)n(-c2ccc(C(=O)OCC(=O)Nc3ccc(S(=O)(=O)N4CCCCC4)cc3)cc2)n1`, the inhibition is 0.24%.

On to `CC(C)(C)OC(=O)N/N=C/c1c[nH]c2ccccc12`, for which the inhibition was 2.23%.

Regarding `COc1ccc(-c2ccc(-c3noc(-c4ccco4)n3)c(OC)n2)cc1`, the inhibition was 1.18%.

As for `Cc1ccc(NC(=S)N/N=C2\CC(C)(C)Oc3ccc(O)cc32)cc1`, the inhibition is 0.56%.

Turning to `Cn1c(-c2ccc(Br)cc2)cnc1NCc1cccnc1`, the inhibition was -2.36%.

Consider `Cc1cc([N+](=O)[O-])nn1CCCC(=O)Nc1c(C)n(C)n(-c2ccccc2)c1=O`, for which the inhibition is -7.37%.

As to `O=C1C2C3C=CC(C3)C2C(=O)N1CCCCN1C(=O)C2C3C=CC(C3)C2C1=O` (configuration not stated), the inhibition was 4.77%.

For the compound `O=C(CSc1nc2ccccc2[nH]1)Nc1ccccc1N1CCOCC1`, the inhibition was 2.16%.

On to `Cc1c(C(=O)O)cccc1-n1c(C)cc(/C=N/Nc2ccc([N+](=O)[O-])cn2)c1C`, for which the inhibition was 3.53%.

Take `O=C(CCN1C(=O)c2ccccc2C1=O)NC(=S)Nc1ccccc1Cl`: the inhibition is -2.84%.

As to `O=C(NC1CCN(C(=O)N2c3ccccc3Sc3ccccc32)CC1)c1ccccc1Cl`, the inhibition is 2.41%.

Regarding `CC(C)CC(OC(=O)c1ccco1)C(=O)NC1CCCCC1` (configuration not stated), the inhibition is 14.8% (active).

In the case of `Cn1cnnc1SCc1ccc(C(=O)N/N=C(\CCC(=O)O)c2ccc(C(C)(C)C)cc2)cc1`, the inhibition is -2.55%.

In the case of `N#Cc1ccccc1NC1=CC(=O)CCC1`, the inhibition is -6.37%.

Consider `Cc1ccc(Sc2ccc(/C=C3/C(=O)NN(c4ccccc4)C3=O)o2)cc1`, for which the inhibition was 4.6%.

For `Nc1nc(SCC(=O)NCc2ccccc2)n[nH]1`, the inhibition was 0.23%.

Regarding `C=CCN(CC=C)C(=O)Nc1cc(Cl)ccc1OC`, the inhibition is 6.87%.

`CCCCC(=O)c1c(O)c2ccccc2oc1=O`: the inhibition was 0.58%.

Consider `CCCCC(=O)Nc1ccc(C(=O)Nc2ccc(S(=O)(=O)Nc3ccc(C)cc3)cc2)cc1`, for which the inhibition was 3.43%.

As to `COc1cc(C(=O)O/N=C(\N)c2ccccn2)cc(OC)c1OC`, the inhibition is 13.3% (active).

With `COC(=O)c1cc(-c2ccccc2)n[nH]1`, the inhibition was 1.61%.

With `Cc1ccc(NC(=O)CN(C)C(=O)c2ccc(S(=O)(=O)N(C)c3ccccc3)cc2)cc1`, the inhibition was 2.55%.

`Cc1cccc(NC(=O)c2ccc(COc3ccc4ccccc4c3)o2)n1`: the inhibition was -0.95%.

Take `O=C(O)CCCCC1SCC2NC(=O)NC21` (configuration not stated): the inhibition was -2%.

On to `NS(=O)(=O)c1cccc(NC(=O)CSc2nc3ccccc3[nH]2)c1`, for which the inhibition is 4.49%.

For the compound `S=c1nc(C2CCCCC2)[nH][nH]1`, the inhibition is 14% (active).

Turning to `COc1ccc(C(c2c(O)nc[nH]c2=O)c2c(O)nc[nH]c2=O)cc1`, the inhibition is 0.27%.

On to `CCc1nc2ccccc2[nH]1`, for which the inhibition is -1.65%.

Take `Cc1cccc(NC(=O)C2CCCN(S(=O)(=O)c3cccc4cccnc34)C2)c1` (configuration not stated): the inhibition is 1.23%.

Take `Cc1noc(C)c1COC(=O)C(c1ccccc1)c1ccccc1`: the inhibition was -2.73%.

As to `O=C(CSc1nnc(-c2ccccc2Cl)n1Cc1ccco1)Nc1ccc2c(c1)OCCO2`, the inhibition is -6.82%.

With `CC(C)(Oc1ccc(CCNC(=O)c2ccc(-c3ccc(Cl)cc3)o2)cc1)C(=O)O`, the inhibition was 8.95%.

`COC(=O)CCCC1=CC2=C(c3ccccc3)C(=O)C(C)(OC(=O)C3CCCC3)C(=O)C2=CN1C1CC1` (configuration not stated): the inhibition is 1.9%.

In the case of `CCC(C)OC(=O)C[N+](C)(C)CCOC1CC2CCC1(C)C2(C)C` (configuration not stated), the inhibition is -2.89%.

Take `NS(=O)(=O)c1cc(C(=O)OCC(=O)NC2CC2)ccc1Cl`: the inhibition was 0.47%.

On to `O=C(O)c1ccc(N=Nc2c(O)[nH]c3ccccc23)cc1`, for which the inhibition was -3.4%.

With `COc1cccc(C2C=C(c3ccc(Br)s3)Nc3ncnn32)c1OC` (configuration not stated), the inhibition was 0.77%.

As to `CCn1c(SCC(=O)NCCc2ccccc2)nnc1C(C)C`, the inhibition is 1.51%.

In the case of `O=C(O)[C@@H](O)[C@H](O)C(=O)O`, the inhibition is 2.76%.

On to `Clc1ccc(-c2csc(Nc3cccnc3)n2)cc1`, for which the inhibition is -1.87%.

For the compound `COc1ccc(C(=O)Nc2cc(C(F)(F)F)ccc2Cl)cc1OC`, the inhibition is 48.9% (active).

With `COc1ccc(S(=O)(=O)NNC(=O)c2csc(-n3nc(C)cc3C(F)(F)F)n2)cc1OC`, the inhibition was 2.2%.

With `COc1ccc(-c2cc(C(=O)N3CCN(c4ccccc4OC)CC3)no2)cc1OC`, the inhibition was -2.36%.

As to `O=[N+]([O-])c1ccc(N2CCN(CCO)CC2)c2ncccc12`, the inhibition was -1.16%.

As for `COc1ccc(C(=O)Cc2ccc(OC)c(OC)c2)c(OC)c1`, the inhibition was 14.1% (active).

On to `O=C(O)CCSCC(=O)c1ccc2c(c1)OCCO2`, for which the inhibition is -0.32%.

Turning to `Cc1cc(C)c(C(=O)COC(=O)c2cc([N+](=O)[O-])ccc2NCCO)cc1C`, the inhibition is 0.91%.

For the compound `CCCCNc1ccc(C(=O)O)cc1`, the inhibition is -0.8%.

Turning to `Cc1noc(NS(=O)(=O)c2ccc(N/C=C\C(=O)c3ccccc3)cc2)c1C`, the inhibition was 1.37%.

On to `O=[N+]([O-])c1ccc2c(c1)C(N1CCOCC1)/C(=C/COc1ccc(Cl)cc1Cl)O2` (configuration not stated), for which the inhibition is -0.92%.

For `CCCCN(CC)Cc1ccc(CNC(=S)Nc2cccc(F)c2)o1`, the inhibition was -3.9%.

With `Cc1c(F)cccc1NS(=O)(=O)c1ccc2c(c1)NC(=O)CO2`, the inhibition was -2.89%.

Consider `COCCNC(=O)C1CC2Cn3c(nc4cc(C)c(C)cc43)C2N1C` (configuration not stated), for which the inhibition was 1.27%.

With `O=C(Nc1cccc(Cl)c1)Nc1ccccc1C(=O)O`, the inhibition was 2.52%.

Regarding `COc1cc(-c2cn[nH]c2N)cc(OC)c1OC`, the inhibition is 6.07%.

`CC(=O)c1ccc(N2CCN(C(=O)Nc3cccc(F)c3)CC2)cc1`: the inhibition was -1.45%.

For the compound `CN(C)C(=O)CSc1ncnc2scc(-c3ccccc3)c12`, the inhibition is 2.78%.

Consider `CCOC(=O)c1c(C2CC2)csc1NC(=O)COC(=O)c1cnc(Cl)c(Cl)c1`, for which the inhibition is 4.42%.

For the compound `Cc1csc(SC(C)C(=O)Nc2ccc(S(=O)(=O)N3CCCC3)cc2)n1` (configuration not stated), the inhibition is -1.61%.

Take `CCCS(=O)(=O)N1CCC(C(=O)NCCCOC(C)C)CC1`: the inhibition was -1.86%.

In the case of `Cc1ccc(-n2c(C)nc3c(cnn3-c3ccc(C)c(C)c3)c2=O)cc1C`, the inhibition is 6.8%.

Consider `S=c1[nH]nc(COc2ccc(Cl)cc2)o1`, for which the inhibition was 13.3% (active).

In the case of `O=C(O)CNC(=O)C(Cc1ccccc1)NC(=O)OCc1ccccc1` (configuration not stated), the inhibition is 2.74%.

Take `Cc1cc(/C=N/NC(=O)c2cccc(F)c2)c(C)n1-c1ccccc1`: the inhibition is 0.73%.

Consider `O=C(NCC(=O)N(c1ccccc1)C(C(=O)NC1CCCCC1)c1cccnc1)c1cccs1` (configuration not stated), for which the inhibition is -3.93%.

Turning to `CC1Cc2ccccc2N1C(=O)C1CCCN(S(=O)(=O)c2cccc3cccnc23)C1` (configuration not stated), the inhibition is -0.65%.

With `CCOc1ccc(NS(=O)(=O)c2ccc3[nH]c(=O)cc(C(=O)O)c3c2)cc1`, the inhibition was 5.18%.

On to `COc1cccc(N2CCN(C(=O)NC3CCCCC3)CC2)c1`, for which the inhibition is -5.07%.

On to `Cc1ccccc1CSc1nnc(-c2ccco2)n1Cc1ccco1`, for which the inhibition is 1.77%.

With `COCCNc1nc(SCc2ccccc2)nc2sc3c(c12)CCC3`, the inhibition was -0.26%.

For the compound `CCOc1ccc(Br)cc1S(=O)(=O)N1CCCC1`, the inhibition was -3.03%.

Turning to `OC1(CNCc2cn[nH]c2-c2cc3ccccc3o2)CCCCC1`, the inhibition was 14.3% (active).

For the compound `Cc1ccc(NC(=S)N/N=C2\CC3CC=CC23)c(C)c1` (configuration not stated), the inhibition is 2.83%.

For the compound `CC1=NOC(=O)/C1=C\c1ccc(-c2ccc(Cl)c(C(=O)O)c2)o1`, the inhibition is 19.4%.

As for `COc1ccc([N+](=O)[O-])c(S(=O)(=O)c2ccccc2)n1`, the inhibition is 11.9%.

As for `Cc1ccc(N=c2ssnc2Cl)cc1`, the inhibition was 17.6%.

Consider `C=CCn1c(O)c(C=Nc2c(C)n(C)n(-c3ccccc3)c2=O)c(=O)[nH]c1=O`, for which the inhibition was -2.53%.

As for `S=C1NC2(CCS1)Oc1ccccc1C1CC(c3ccccc3)=NN12` (configuration not stated), the inhibition is -6.7%.

Take `CC(NC(=O)CSC(=S)N(C)C)C12CC3CC(CC(C3)C1)C2` (configuration not stated): the inhibition was 2.22%.

`Cc1cccc(NC(=O)CN2C(=O)N/C(=C\c3cccn3-c3cccc(C(=O)O)c3)C2=O)c1`: the inhibition is -2.01%.

Regarding `COc1ccc(-c2c(-c3ccc(OCC(=O)NN)cc3O)n[nH]c2C(F)(F)F)cc1`, the inhibition is 13.2% (active).

As to `CCS(=O)(=O)c1c([N+](=O)[O-])ncn1C`, the inhibition was 5.34%.

On to `O=C(Nc1ccc(-c2nc3ccccc3[nH]2)cc1)c1ccc(N2C(=O)CCC2=O)cc1`, for which the inhibition is -0.75%.

Consider `CC(=O)Nc1ccccc1C(=O)C(=O)Nc1ccc(C)c(C)c1`, for which the inhibition is -3.19%.

For the compound `CC1(C)CC(=O)C2=C(C1)N(CCN1CCOCC1)C1=C(C(=O)CC(C)(C)C1)C2c1ccc(Cl)c([N+](=O)[O-])c1`, the inhibition is 4.94%.

Consider `O=C(Nc1cccc(S(=O)(=O)N2CCOCC2)c1)c1ccc(Cl)c([N+](=O)[O-])c1`, for which the inhibition is -7.13%.

On to `OCCNc1nc(Nc2ccccc2Cl)nc(N2CCCC2)n1`, for which the inhibition is 2.46%.

On to `CCC(c1c(C)[nH]oc1=O)c1c(C)[nH]oc1=O`, for which the inhibition was 13.4% (active).

As to `CCC1(C)Cc2c(C#N)c(N)n(-c3ccccc3)c(=S)c2CO1` (configuration not stated), the inhibition was 6.07%.

On to `CC(C(=O)N=c1sc2ccccc2n1C)N1C(=O)C2CC=CCC2C1=O` (configuration not stated), for which the inhibition was 13.6% (active).

Turning to `CCN(CC)S(=O)(=O)c1ccc(N2CCOCC2)c(NC(=O)Cc2ccccc2)c1`, the inhibition was -0.9%.

On to `C=CCOc1ccc(C2C(C(=O)c3ccco3)=C(O)C(=O)N2c2nnc(C)s2)cc1` (configuration not stated), for which the inhibition is -3.01%.

As to `c1ccc2oc(-c3[nH]ncc3CN3CCSCC3)cc2c1`, the inhibition was 0.41%.

`CCN(CC)S(=O)(=O)c1ccc2nc(CCl)[nH]c2c1`: the inhibition was -0.14%.

Turning to `Cc1c(NC(=O)c2ccc3c(c2)C(=O)N(Cc2ccco2)C3=O)cccc1C(=O)O`, the inhibition was -0.73%.

On to `CC(C)(C)N1CC(C(=O)O)CC1=O` (configuration not stated), for which the inhibition is 6.47%.

Turning to `CCC(C)(C)NC(=O)C(c1ccc(OC)cc1)N(CC1CCCO1)C(=O)CCC(=O)Nc1cc(C)on1` (configuration not stated), the inhibition was 5.67%.

As to `CCOC(=O)C1=C(C)N(C)C(=O)NC1c1c(C)nn(-c2ccc(C)cc2)c1Cl` (configuration not stated), the inhibition is 3.87%.

These data come from PubChem BioAssay AID1376 (SRMLSC, 2008).
